Hit rate of the full screen: of about 16,000 compounds, about 5,700 (36%) were called active. Not shown: some 24% with an inconclusive outcome. Calls come from the whole dose curve; as a rule, active = well fitted curve in the direction sought with a large enough effect; inconclusive = small, poorly fitted or top-dose-only effect, or effect the other way; inactive = no such curve, though single readings can be large or run the other way. The list shows a part of the results.
target: Cytochrome P450 1A2 (Homo sapiens) (UniProt P05177); assay: Cytochrome panel assay with activity outcomes; conditions: recombinant CYP, pro-luciferin dealkylation, luminescence, p450-cyp1a2; series mostly up to 57.1 µM
Sequence (P05177 whole entry, looked up): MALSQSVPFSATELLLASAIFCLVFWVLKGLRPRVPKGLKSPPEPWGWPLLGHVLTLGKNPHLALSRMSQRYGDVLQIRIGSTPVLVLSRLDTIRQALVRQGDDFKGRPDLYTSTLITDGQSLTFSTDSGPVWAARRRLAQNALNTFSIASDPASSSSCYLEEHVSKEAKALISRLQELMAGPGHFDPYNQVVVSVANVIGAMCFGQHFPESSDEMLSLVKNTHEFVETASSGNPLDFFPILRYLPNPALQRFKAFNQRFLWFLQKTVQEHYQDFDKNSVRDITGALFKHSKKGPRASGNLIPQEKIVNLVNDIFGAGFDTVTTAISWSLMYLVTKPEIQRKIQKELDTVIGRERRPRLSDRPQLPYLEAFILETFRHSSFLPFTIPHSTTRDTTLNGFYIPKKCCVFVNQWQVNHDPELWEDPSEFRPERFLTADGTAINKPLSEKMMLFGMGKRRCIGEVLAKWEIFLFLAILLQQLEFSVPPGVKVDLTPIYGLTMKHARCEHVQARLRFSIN
% is set by controls: 0 for no effect and ±100 for the full control effect.

AC50, active:
N#Cc1cccc(-c2nc(NCc3ccccc3)c3ccccc3n2)c1 0.398 µM
CS(=O)(=O)N1CCC2(CC1)CN(c1cccc(-c3ccccc3)c1)C2 5.01 µM
CCCNC(=S)Nc1ccc(Br)cc1 7.08 µM
Cc1cc(-c2cc(-c3ccc(Cl)cc3)nc(N)c2C#N)co1 8.91 µM
Cc1cc(C)c(C#N)c(Oc2ccccc2)n1 3.16 µM
N#C/C(=C\c1cccs1)C(=O)NCC1CCCO1 (stereo not given) 12.6 µM
COc1ccc(Oc2ncc3nc(-c4cccs4)c(=O)n(C)c3n2)cc1 3.16 µM
CSc1nc(N)nc(SCC(=O)Nc2ccc(Cl)cc2)c1C#N 0.891 µM
COc1ccc([N+](=O)[O-])cc1NC(=O)CC(C)c1ccccc1 (stereo not given) 5.01 µM
COc1ccccc1-c1cncnc1NCCc1cnc[nH]1 1.26 µM
CCOC(=O)Nc1ccc(C(=O)Oc2ccccc2)c(O)c1 3.16 µM
NC(=O)NC(=O)Nc1ccccc1Cl 4.47 µM
O=C(CCc1nc(-c2ccccc2)no1)NCCc1ccccc1 2.82 µM
Cc1cc(C)c(C#N)c(SCc2cc3c(cc2Cl)OCO3)n1 2.24 µM
COCCNc1ccnc(-c2ccccc2C)n1 12.6 µM
CCCCNC(=O)CCn1c(=S)[nH]c2cc3c(cc2c1=O)OCO3 2.51 µM
O[C@@H](C1=C/C(=C\c2ccncc2)c2ccccc21)c1ccncc1 0.1 µM
COC(=O)Nc1ccc2[nH]cc(CCNC(C)=O)c2c1 0.316 µM
COc1ccc(CN2CN=C(Nc3nc4ccccc4s3)NC2)cc1 12.6 µM
CCN(CC)CC[n+]1ccc2c(C)c3[nH]c4ccccc4c3c(C)c2c1 2.51 µM
COC(=O)c1cnn(C(=O)c2ccccc2Br)c1N 8.91 µM
CC(C)c1cccc2nc3c(c(C(C)(C)C)c12)Cn1c-3cccc1=O 12.6 µM
Oc1ccc(Cc2cc(Cl)cc(Cl)c2O)cc1Cl 1.58 µM
Cc1ccc(CCNC(=O)C2CC(c3ccccc3[N+](=O)[O-])=NO2)cc1 (stereo not given) 6.31 µM
Cc1cccc(CNc2ncncc2-c2ccccc2Cl)c1 3.16 µM
Nc1c2ccccc2nc2c(O)cccc12 6.31 µM
c1ccc(-c2nccc(-c3ccc(-n4cnc5ccccc54)cc3)n2)nc1 10 µM
N#Cc1cc(N)ccc1Sc1ccc(Cl)cc1 1.78 µM
c1csc(CNc2nc(-c3ccoc3)nc3ccccc23)c1 0.316 µM
COc1ccc(/C=N/Nc2snc(SC)c2C#N)cc1OC 0.708 µM
Cc1nc(N2CCOCC2)nc(N2CCN(c3ccccc3)CC2)c1[N+](=O)[O-] 7.08 µM
CCOC(=O)c1sc(=S)n(-c2cccc(C(F)(F)F)c2)c1SC 0.562 µM
CCCCOC(=S)NC(=O)c1sc2ccccc2c1Cl 2 µM
COc1ccc(-n2ccnc2SCC(=O)Nc2ccc(OC)cc2OC)cc1 6.31 µM
O=c1[nH]c2cc(Br)cnc2nc1/C=C(\O)c1ccc(F)cc1 0.398 µM
CCN1C(=O)/C(=C2\SC(=S)N(CCCOC)C2=O)c2ccccc21 1.58 µM
CCOc1ccc(C(=O)Nc2cnn(Cc3ccc(Cl)c(Cl)c3)c2)cc1 10 µM
Cc1c(OCC(F)(F)F)ccnc1CSc1nc2ccccc2[nH]1 3.55 µM
Cn1cccc1CC(=O)N/N=C\c1cccs1 15.8 µM
c1csc(CNc2ncnc3ccc(-c4ccoc4)cc23)c1 3.16 µM
Nc1c(-c2cccs2)cnn1-c1nc(-c2ccc(F)cc2)cs1 0.447 µM
Cc1ccc(C(=O)O/N=C\c2ccc(N3CCCCC3)c([N+](=O)[O-])c2)cc1 0.251 µM
NC(=S)Nc1cc2ccccc2c2ccccc12 0.0708 µM

AC50, inactive:
Cc1ccccc1NC1=C(C(=O)c2ccccc2)N(C)S(=O)(=O)c2ccccc21
O=Nc1ccc(NOC(=O)c2ccc(Br)cc2)cc1
CC(C)(C)c1nnc(NC(=O)NS(=O)(=O)c2ccccc2)s1
CC1(C)C2([N+](=O)[O-])CN3CC1([N+](=O)[O-])CN(C2)C31CCCC1
NS(=O)(=O)c1cc2c(cc1Cl)N[C@@H](CC1CCCC1)NS2(=O)=O
O=C(c1cnccn1)N1CCC2(CCCN(c3ncccn3)C2)CC1
CC(C)NC(=O)/C(=N\O)c1ccccc1
COc1ccc(-c2ccc(=O)n(CC(=O)Nc3nnc(C(C)C)s3)n2)cc1OC
Cc1ccc2occ(/C=C/C(=O)O)c(=O)c2c1
CCN(c1ccccc1)S(=O)(=O)c1ccc(NC(=S)NC(=O)c2cccs2)cc1
CC(C)(C)c1ccc(C(=O)NC(Cc2ccccc2)C(=O)O)cc1 (stereo not given)
COC(=O)N1CCC[C@@]2(CCN(c3ncccn3)C2)C1
O=C(Oc1ccccc1)N1CCC2(CC1)CN(c1ccncc1)C2
COc1ccc(S(=O)(=O)N2CCC(C(=O)NCC3CCCO3)CC2)cc1C (stereo not given)
O=C(c1ccco1)N1CCC2(CCCN(c3ccccc3)C2)CC1
CCn1c(SCc2ccc(C#N)cc2)nnc1-c1ccc(S(=O)(=O)N2CCCCC2)cc1
Cc1cccc(C)c1NC(=O)[C@H](C)N
N#CC(c1ccccn1)(c1ncc(C(F)(F)F)cc1Cl)N1CCOCC1 (stereo not given)
CCN(CC)CCNC(=O)c1ccc(Cl)c(S(=O)(=O)Nc2ccccc2OC)c1
Cc1ccc(C(=O)NNC(=O)C2CCCN(c3ncccn3)C2)cc1 (stereo not given)
COc1cccc(NC(=S)NN2CCN(C)CC2)c1
Cc1ccc(C)c(N(CC(=O)NC2CCCC2)C(=O)c2cc3cc4cccc(C)c4nc3s2)c1
CCN(CC)CCC(=O)Nc1ccc2c(c1)N(C(=O)CN(CC)CC)c1ccccc1CC2
CCOC(=O)/C(C#N)=C1/C=CN(C)C=N1
Cc1cc(C(C)(C)C)c(O)c(C)c1CC1=NCCN1
COC(=O)N1CCC2(CC1)CCN(c1ccncc1)CC2
Cc1ccc(NC(=O)CCc2c(C)nc3ncnn3c2C)nc1
CC(N)=NCCCC[C@H](N)C(=O)O
O=C(c1csnn1)N1CCC[C@@]2(CCN(c3ccccn3)C2)C1
O=C(NNS(=O)(=O)c1ccc(Cl)cc1)NC1CCCCC1
Cc1ccc(N2CC(C(=O)Nc3cc(C)on3)CC2=O)cc1 (stereo not given)
COc1ccc(/C(O)=C2/C(=O)C(=O)N(Cc3cccnc3)C2c2ccco2)cc1OC (stereo not given)
Nc1cc(-c2nn[nH]n2)ccc1F
COC(=O)[C@](C)(N)Cc1ccc(O)cc1
CCCCN1C(=O)NC(NC(=O)c2ccco2)(C(F)(F)F)C1=O (stereo not given)
O=C1Nc2cc(C(=O)N3CCOCC3)ccc2SC1N1CCOCC1 (stereo not given)
C[N+](C)(C)CCN(Cc1ccc(Cl)cc1)c1ccccn1
CN1CCc2c(c3c(n2C)CCN(C)[C@H]3c2ccccc2F)[C@@H]1c1ccccc1F
CCOc1ccc(-n2c(SCC(=O)Nc3ccc(OC)cc3OC)nc3c(c2=O)SCC3)cc1
CCOC(=O)CC1C(=O)NCCN1S(=O)(=O)c1ccccc1Cl (stereo not given)
CC1(C)O[C@@H]2C[C@H]3[C@H]4C[C@H](F)C5=CC(=O)CC[C@]5(C)[C@@H]4[C@H](O)C[C@]3(C)[C@]2(C(=O)CO)O1

activity, negative = inhibition, inactive:
C=C(CC)C(=O)c1ccc(OCC(=O)O)c(Cl)c1Cl -13.9% [at 25.6 µM]
COc1cccc([C@@H]2Oc3ccc(OC)cc3/C(=N/O[C@@H](C)c3cc(-c4c(C)cc(C)cc4C)no3)[C@@H]2O)c1 -10.9% [at 11.4 µM]
COc1cc2c(cc1OC)-c1cc3ccc(OC)c(OC)c3c[n+]1CC2 -11.4% [at 25.6 µM]
Cc1cccc(C)c1NC(=O)Nc1ccc(S(N)(=O)=O)cc1 -10.8% [at 2.29 µM]
C[C@@H](c1ccccc1)N1C(=O)[C@@H]2[C@H]3C(=CC[C@H]2C1=O)C(=O)[C@H]1O[C@H]1[C@H]3O -2.35% [at 11.4 µM]
Cc1cc2sc(C)[n+](CCCOS(=O)(=O)O)c2cc1C -10.3% [at 11.4 µM]
Cc1ccc(N2CCN(CCC(=O)O)CC2)cc1 -8.97% [at 11.4 µM]
CO[C@H]1COC(=O)[C@H](C)COC(=O)[C@@H](Cc2ccccc2)NC(=O)C/C=C\[C@H]1C -3.2% [at 11.4 µM]
Cn1c(=O)c2[nH]c(COCc3nc4c([nH]3)c(=O)n(C)c(=O)n4C)nc2n(C)c1=O 4.47% [at 2.29 µM]
O=C(O)[C@@H]1[C@@H](C(=O)NCc2ccccn2)[C@@H]2C=C[C@@H]1O2 -0.104% [at 2.29 µM]
COc1cc(NS(=O)(=O)c2ccc(N)cc2)nc(OC)n1 1.22% [at 25.6 µM]

— PubChem BioAssay AID1851 (National Center for Advancing Translational Sciences (NCATS), 2009)
